The results in this text go back to PubChem BioAssay.

Experiment [1] has as its system Human papillomavirus type 1a protein E7 (residues 44-93). The experiment is described as follows: HPV1a E7 fragment binders on microarrays, primary screen, biochemical, small-molecule microarray, residues 44-93, 635 nm fluorescence (AID 1108).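 Also: E7 fragment applied at 1 µg/mL in TBST for 1 h at 4 C; score combines spot fluorescence with its signal to noise ratio.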 The conditions noted are these: small-molecule microarray binding, fluorescence 635 nm; higher = more signal.
Experiment [2] is described as follows: modulators of HCV replicon luciferase signal, primary screen, HCV replication inhibitor project, Huh7 cells, luciferase reporter (AID 1109).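 Also: huh7 hepatoma cells harbouring a luciferase neomycin HCV replicon reporter; luciferase luminescence as measure of HCV replicon replication; test concentration not given here.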 The conditions noted are these: 48 h, higher = more signal. Background: A replicon is a self-replicating genome or part of one, used to study replication in cells.
Experiment [3] concerns the target Left-right determination factor 2 (Homo sapiens) (UniProt O00292). The experiment is described as follows: LEFTY2 binders on small-molecule microarrays, primary screen, biochemical, small-molecule microarray, 635 nm fluorescence scan (AID 1110). The conditions noted are these: LEFTY2 binding, higher = more signal.
In experiment [4] the target is Calmodulin-1 (Homo sapiens) (UniProt P0DP23). The experiment is described as follows: CALM1 binders on microarrays, EGTA buffer, profiling panel, biochemical, small-molecule microarray, Cy5-labelled CALM1 (AID 1111).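 Also: labelled calmodulin applied in Tris saline Tween buffer holding calcium plus EGTA and DTT.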 The conditions noted are these: Cy5-CALM1 binding fluorescence, higher = more signal.
The target is the same in experiment [5]. The experiment is described as follows: calcium-bound CALM1 binders on microarrays, profiling panel, artefact control for SMM control-protein annotation, biochemical, small-molecule microarray, Cy5-labelled CALM1, plus calcium (AID 1112).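 Also: score merges spot fluorescence with signal to noise from triplicate slides.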 The conditions noted are these: Cy5-CALM1 binding fluorescence, higher = more signal.
A short description of experiment [6]: small-molecule microarray binders of probe aWnt5a, primary screen, biochemical, biotinylated probe, 635/667 nm fluorescence (AID 1113).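 Also: score merges 667 nm fluorescence intensity with signal-to-noise per printed feature.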 The conditions noted are these: higher = more signal.
Experiment [7] in a line: small-molecule microarray binders of probe aShh, primary screen, biochemical, biotinylated probe, 635/667 nm fluorescence (AID 1114).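 Also: probe is biotin-labelled aShh protein from a stem cell growth factor screen; measures binding of labelled protein to compounds printed on the slide; score merges feature fluorescence at 667 nm with signal-to-noise.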 The conditions noted are these: higher = more signal.
Experiment [8] can be described thus: small-molecule microarray binders of probe aNog, primary screen, biochemical, biotinylated probe, 635/667 nm fluorescence (AID 1115).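 Also: probe is biotinylated aNog protein used at 0.15 µg/mL for 1 h at 4 C; z-score combines 667 nm fluorescence of each spot with its signal to noise.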 The conditions noted are these: higher = more signal.
Experiment [9] concerns the target Torsin-1A-interacting protein 1 (Homo sapiens) (UniProt Q5JTV8). The experiment is described as follows: LAP1 binders from COS7 cell lysate, primary screen, small-molecule microarray, 635/667 nm fluorescence (AID 1116). The conditions noted are these: COS7-hLAP1 lysate binding, 635 nm fluorescence, higher = more signal.
Experiment [10] concerns the target Alpha-bungarotoxin (Bungarus multicinctus) (UniProt P60615). The experiment is described as follows: alpha-bungarotoxin binders on microarray, profiling panel, artefact control for SMM control protein annotation, biochemical, small-molecule microarray, Alexa647 label, 635/667 nm fluorescence (AID 1117). The conditions noted are these: alpha-BTX-A647 binding fluorescence, higher = more signal.

For experiment [11], the target named is Albumin (Bos taurus) (UniProt P02769). The experiment is described as follows: bovine serum albumin binders on microarray, profiling panel, artefact control for SMM control protein annotation, biochemical, small-molecule microarray, Alexa647 label, 635/667 nm fluorescence (AID 1118).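 Also: score merges 667 nm emission intensity and signal-to-noise per printed compound spot.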 The conditions noted are these: BSA-A647 binding, fluorescence 635 nm, higher = more signal.

The nature of experiment [12]: small-molecule microarray binders of probe aXIP, primary screen, biochemical, NeuroSMM set, 635/667 nm fluorescence (AID 1119).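 Also: probe is the protein aXip251-270 applied at 1 µg/mL to compound-printed slides; binding of probe to printed compounds measured as 667 nm fluorescence plus signal to noise.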 The conditions noted are these: higher = more signal, called active from +8 up or from −8 down.
Experiment [13] is described as follows: small-molecule binders of probe aNOTCH3, primary screen, biochemical, small-molecule microarray, 635/667 nm fluorescence (AID 1120).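 Also: probe is a biotin-tagged antibody raised against NOTCH3 rather than NOTCH3 protein; score merges spot fluorescence near 667 nm with spot signal to noise.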 The conditions noted are these: higher = more signal.
Experiment [14] is described as follows: small-molecule binders of probe aNOTCH2, primary screen, biochemical, small-molecule microarray, 635/667 nm fluorescence (AID 1121).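 Also: score merges feature fluorescence read at 667 nm with its signal to noise.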 The conditions noted are these: higher = more signal.
The target in experiment [15] is Carbonic anhydrase 2 (Homo sapiens) (UniProt P00918). The experiment is described as follows: CAII small-molecule binders, profiling panel, biochemical, small-molecule microarray, Alexa647-labelled CAII (AID 1122). The conditions noted are these: CAII-A647 binding fluorescence, higher = more signal.
Experiment [16] in a line: COS7 lysate on small-molecule microarray, probe aHis, 635 nm (AID 1123).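 Also: z-score combines 667nm fluorescence intensity with signal-to-noise per printed compound spot.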 The conditions noted are these: COS7 cell lysate, fluorescence, higher = more signal.
Experiment [17] in a line: compound binding in COS7 lysate, probe aLAP1, primary screen, cell lysate, small-molecule microarray (AID 1124).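 Also: lysate comes from COS7 cells expressing LAP1 and is applied at 0.3 µg/mL; score merges spot fluorescence near 667 nm with signal-to-noise over triplicate slides.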 The conditions noted are these: probe aLAP1, fluorescence, higher = more signal.
Experiment [18] deals with Sam68 (KHDRBS1). The experiment is described as follows: Sam68 small-molecule binders, primary screen, biochemical, small-molecule microarray, 635 nm fluorescence (AID 1125).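 Also: score merges 667 nm channel intensity with signal to noise over triplicate slides.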 The conditions noted are these: small-molecule microarray binding, higher = more signal.
The subject of experiment [19] is Chordin-like protein 2 (CHRDL2). The experiment is described as follows: CHRDL2 small-molecule binders, primary screen, biochemical, small-molecule microarray, 635 nm fluorescence (AID 1126).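 Also: printed compound slides probed with Chrdl2 protein at 4 µg/mL for 1 h at 4 C; score merges 667 nm emission intensity with signal to noise over three replicate slides.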 The conditions noted are these: small-molecule microarray binding, fluorescence 635 nm; higher = more signal.
Experiment [20] addresses Concanavalin-A (Canavalia ensiformis) (UniProt P02866). The experiment is described as follows: ConA small-molecule binders, primary screen, artefact control for SMM control protein annotation, biochemical, small-molecule microarray, Alexa647 label, 635 nm (AID 1127).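 Also: z combines 667 nm emission intensity with signal-to-noise across three replicate slides.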 The conditions noted are these: ConA-A647 binding fluorescence, higher = more signal.

The structures appear in SMILES notation. Calls of active or inactive are those of the source.

Chain of Concanavalin-A (Canavalia ensiformis) (P02866 whole entry, looked up): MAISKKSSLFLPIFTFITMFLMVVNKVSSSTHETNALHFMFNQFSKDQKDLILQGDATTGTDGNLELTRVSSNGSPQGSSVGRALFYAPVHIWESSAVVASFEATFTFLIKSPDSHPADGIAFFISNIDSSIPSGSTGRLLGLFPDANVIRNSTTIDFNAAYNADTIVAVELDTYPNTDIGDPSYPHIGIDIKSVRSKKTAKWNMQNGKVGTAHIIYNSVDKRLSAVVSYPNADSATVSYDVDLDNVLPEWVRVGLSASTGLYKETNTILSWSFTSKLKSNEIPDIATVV
Chain of Torsin-1A-interacting protein 1 (Homo sapiens) (Q5JTV8 whole entry, looked up): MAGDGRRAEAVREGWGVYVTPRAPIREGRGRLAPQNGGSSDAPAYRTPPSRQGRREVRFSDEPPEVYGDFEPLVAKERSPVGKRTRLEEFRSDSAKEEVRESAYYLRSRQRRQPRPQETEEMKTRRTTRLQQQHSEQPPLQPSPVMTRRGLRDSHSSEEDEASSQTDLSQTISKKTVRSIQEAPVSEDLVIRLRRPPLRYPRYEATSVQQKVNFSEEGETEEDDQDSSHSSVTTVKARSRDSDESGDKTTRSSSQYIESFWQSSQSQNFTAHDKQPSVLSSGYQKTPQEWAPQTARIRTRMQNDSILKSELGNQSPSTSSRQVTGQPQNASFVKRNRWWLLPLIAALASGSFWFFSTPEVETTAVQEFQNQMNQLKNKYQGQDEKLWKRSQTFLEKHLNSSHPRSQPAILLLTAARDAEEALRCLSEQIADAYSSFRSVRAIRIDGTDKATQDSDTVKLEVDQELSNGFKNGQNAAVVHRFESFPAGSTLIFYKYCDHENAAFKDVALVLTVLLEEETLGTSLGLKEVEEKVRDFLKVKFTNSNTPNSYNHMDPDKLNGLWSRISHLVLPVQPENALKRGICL
Chain of Left-right determination factor 2 (Homo sapiens) (O00292 whole entry, looked up): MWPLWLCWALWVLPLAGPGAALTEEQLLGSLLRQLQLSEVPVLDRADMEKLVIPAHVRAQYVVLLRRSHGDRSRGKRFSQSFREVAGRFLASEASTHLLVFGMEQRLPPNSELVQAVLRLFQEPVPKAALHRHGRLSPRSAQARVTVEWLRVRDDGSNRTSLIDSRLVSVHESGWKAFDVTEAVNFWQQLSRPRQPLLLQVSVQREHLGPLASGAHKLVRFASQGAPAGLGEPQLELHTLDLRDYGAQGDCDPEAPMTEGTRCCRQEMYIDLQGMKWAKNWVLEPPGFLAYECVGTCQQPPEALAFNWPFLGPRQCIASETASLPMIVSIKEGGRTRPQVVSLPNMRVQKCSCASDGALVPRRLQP
Chain of Alpha-bungarotoxin (Bungarus multicinctus) (P60615 whole entry, looked up): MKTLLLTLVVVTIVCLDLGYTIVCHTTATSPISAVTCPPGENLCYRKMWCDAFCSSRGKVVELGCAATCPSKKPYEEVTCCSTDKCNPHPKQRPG
Chain of Albumin (Bos taurus) (P02769 whole entry, looked up): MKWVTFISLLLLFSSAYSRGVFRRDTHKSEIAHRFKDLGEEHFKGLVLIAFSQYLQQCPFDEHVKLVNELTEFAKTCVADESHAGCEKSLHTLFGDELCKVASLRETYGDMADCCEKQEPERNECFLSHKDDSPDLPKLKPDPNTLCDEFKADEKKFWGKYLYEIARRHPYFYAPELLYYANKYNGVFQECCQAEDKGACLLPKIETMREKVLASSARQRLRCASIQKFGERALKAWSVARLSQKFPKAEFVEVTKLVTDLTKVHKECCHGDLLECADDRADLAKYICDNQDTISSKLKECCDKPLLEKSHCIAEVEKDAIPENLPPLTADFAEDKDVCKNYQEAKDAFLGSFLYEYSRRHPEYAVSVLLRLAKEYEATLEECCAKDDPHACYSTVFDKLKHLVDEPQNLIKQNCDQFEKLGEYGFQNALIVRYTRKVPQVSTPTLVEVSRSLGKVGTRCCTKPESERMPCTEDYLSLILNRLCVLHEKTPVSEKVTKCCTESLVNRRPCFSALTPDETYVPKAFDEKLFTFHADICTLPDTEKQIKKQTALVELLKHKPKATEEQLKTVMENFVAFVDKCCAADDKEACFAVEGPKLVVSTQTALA

For the molecule `C=CCN1C(=O)[C@@]2(O[C@@H](CCn3cc([C@H](O)c4ccccc4)nn3)[C@H]([Si](C)(C)c3ccc(OC)cc3)[C@H]2C)c2cc(NC(=O)c3ccc(OC)cc3)ccc21`, the composite z-score in [1] was 0.795; in [3] it was 0.426; in experiment [4], 0.607; in experiment [5], 0.14; in experiment [6], -0.0735; in [7] it was 0.0815. The composite z-score was 0.338 in [8]; 0.385 in experiment [9]; 0.627 in [10]; -0.105 in [11]; -0.0932 in experiment [13]; -0.173 in experiment [14]. Further, the composite z-score amounted to 0.148 in [15]; 0.637 in [16]; 0.0719 in experiment [17]; 1.03 in experiment [18]; 0.271 in experiment [19]; 0.713 in experiment [20]. Also, the z-score in [2] was -3.99. Besides, in experiment [12], the composite Z-score was -0.0277 (inactive).
Take `O=C1c2ccccc2[C@](Cc2ccccc2I)(C(=O)NCC(F)(F)F)[C@H](c2ccc(CO)cc2)N1Cc1ccccc1`: the composite z-score in experiment [1] was 1.42; in experiment [3], -0.38; in experiment [4], 1.4; in experiment [5], 0.464; in experiment [6] it was -0.155; in [7], 0.0048. Further, the composite z-score in [8] was 0.0139; in [9], 0.419; in [10], 0.928; in [11] it was 0.684; in [13], -0.0183; in experiment [14] it was -0.112. For the same molecule, the composite z-score in [15] is 0.593; in experiment [16], 2.19; in [17], 0.321; in experiment [18] it was 1.18; in [19], -0.213; in experiment [20], 1.11. Also, in [2], the z-score is -0.673. The composite Z-score in experiment [12] was 0.341 (inactive).
Take `COCCOC(=O)N1C(=O)[C@@]2(c3cc(C#CCCO)ccc31)[C@H](c1ccc(OCCO)cc1)N1[C@H](c3ccccc3)[C@H](c3ccccc3)OC(=O)[C@H]1[C@@H]2C(=O)N1CCc2cc(OC)c(OC)cc2C1`: the composite z-score in experiment [1] was 1.39; in experiment [3], 0.503; in experiment [4] it was 0.759; in experiment [5], 0.215; in [6], -0.124; in experiment [7], -0.0904. The composite z-score in [8] is 0.0531; in experiment [9], -0.0856; in experiment [10], 0.642; in experiment [11], -0.627; in experiment [13], 0.0893; in experiment [14] it was -0.0731. Moreover, the composite z-score in experiment [15] was 0.239; in experiment [16], 1.06; in [17] it was 1.48; in [18], 1.31; in experiment [19] it was 0.559; in experiment [20], 1.08. Also, the z-score in [2] is -1.12. The composite Z-score in experiment [12] is 0.443 (inactive).
`C[C@@H]1ON(c2ccccc2)[C@H](c2ccccc2)[C@H]1C(=O)N1C(=O)OC[C@H]1Cc1ccccc1`: the composite z-score was 1.06 in [1]; 0.567 in [3]; -0.137 in [4]; -0.542 in experiment [5]; 0.765 in experiment [6]; -0.304 in experiment [7]. The composite z-score was -0.282 in experiment [8]; 0.28 in experiment [9]; 0.327 in experiment [10]; 0.215 in [11]; -0.0057 in experiment [13]; -0.14 in experiment [14]. In addition, the composite z-score was 0.303 in experiment [15]; 0.514 in experiment [16]; -0.0985 in experiment [17]; 0.885 in experiment [18]; 0.447 in experiment [19]; 0.603 in experiment [20]. Also, the z-score in experiment [2] is -0.782. Besides, the composite Z-score in experiment [12] is 0.477 (inactive).
In the case of `COC(=O)[C@@]1(Cc2ccc(OC)cc2)[C@H]2c3cc(C(=O)N(C)C)n(CCF)c3C[C@H]2CN1C(=O)c1ccccc1`, the composite z-score in [1] amounted to 0.528; in experiment [3], 0.216; in experiment [4], 2.13; in experiment [5], 1.02; in experiment [6] it was 0.027; in [7], 0.675. The composite z-score in experiment [8] is 1.82; in [9] it was 1.01; in experiment [10], 1.79; in experiment [11], 1.01; in experiment [13] it was 0.292; in [14], -0.0015. In addition, the composite z-score was 0.793 in experiment [15]; 2.96 in [16]; 0.721 in experiment [17]; 1.32 in [18]; -0.499 in experiment [19]; 1.21 in experiment [20]. In experiment [2], this molecule showed a z-score of -1.83. The composite Z-score in experiment [12] is 1.22 (inactive).
